A selection: hits, their analogues and other compounds. The true share with any hit is near 2.9%.
TSG101-PTAP inh: blocks PTAP/TSG101 interaction to inhibit HIV-1 budding. AID 493005. 340,000 tested, under 10 active. Potency, µM (top dose mostly 115 µM), inactives show at the top dose activity change, negative = inhibition, actives largely listed as inhibitors. Fluorescence polarization, FITC-PTAP peptide / Tsg101 binding. Q99816; active = well fitted inhibition curve with a large enough effect in the main read-out, with a control signal flat, not every such curve was filed as active; inconclusive = small, poorly fitted or top-dose-only effect, or effect the other way, or a change in a side signal; inactive = no such curve, though single readings can be large or run the other way; note: potency is the fitted concentration of half-maximal effect; % of control where 0% means no effect
Target sequence (Q99816 whole entry, looked up): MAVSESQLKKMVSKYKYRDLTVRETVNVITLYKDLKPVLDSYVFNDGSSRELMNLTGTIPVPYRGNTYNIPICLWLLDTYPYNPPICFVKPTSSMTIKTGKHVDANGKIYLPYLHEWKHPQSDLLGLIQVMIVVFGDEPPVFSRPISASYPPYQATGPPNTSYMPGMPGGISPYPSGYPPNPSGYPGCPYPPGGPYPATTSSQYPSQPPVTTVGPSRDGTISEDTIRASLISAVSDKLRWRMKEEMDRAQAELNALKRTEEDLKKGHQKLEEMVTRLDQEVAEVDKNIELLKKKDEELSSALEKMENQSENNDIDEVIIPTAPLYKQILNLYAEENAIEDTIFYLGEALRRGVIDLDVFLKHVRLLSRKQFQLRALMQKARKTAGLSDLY
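Compounds were pin-transferred onto Tsg101 binding domain (10 uM final) in HEPES pH 7.5 buffer, then FITC-PTAP peptide was added at 50 nM final. After 20 min at RT, polarization reported peptide displacement across a qHTS concentration series.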
Rango dissoc inh: inhibitors of RanGTP-induced Rango-importin beta complex dissociation | O95149+P62826 | Biochemical FRET Rango-importin beta, RanGTP-induced dissociation | Potency, µM (series often up to 46.1 µM), for inactives: at the highest dose activity change, negative = inhibition | actives 0.071% (n = 340,000) | AID 540253; note: potency is the fitted concentration of half-maximal effect; % of control where 0% means no effect; nearly all actives have a fitted effect of over 45% in size
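Rango/importin beta premix (0.1/0.25 uM final), PBS + 1 mM DTT + 0.02% Tween-20 + 0.1% BSA; cpd 5 min RT; FRET pre-read; + RanGTP-RCC1 (0.6 uM Ran, 2 mM GTP, 0.2 uM RCC1); 45 min RT; FRET post-read, ex 430, em 486/530 nm.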
Rango-impB inh: inhibitors of Rango-importin beta complex formation; Q14974; Rango CFP/YFP FRET sensor + importin beta, 45 min; Potency, µM (top dose mostly 92.2 µM), for inactives: at the highest dose inhibition of complex formation; actives 0.031% (n = 340,000);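 note: potency is the fitted concentration of half-maximal effect; 0% = DMSO wells and 100% = buffer wells lacking importin beta; nearly all actives have a fitted effect of over 15% in size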
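FRET biosensor Rango (snurportin 1 IBB between N-terminal EYFP and C-terminal Cerulean), 50 nM in PBS/1 mM DTT/0.02% Tween-20/0.1% BSA, preincubated 5 min RT with compound; 0.125 microM importin beta added, 45 min RT, CFP/YFP FRET ratio read.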
DRD3 agonist: D3 dopamine receptor (human) agonism; max activation, %; D3R DiscoveRx beta-arrestin cells, luminescence, 90 min; actives 0.58% (n = 410,000); in the data active = max activation above about 30%; note: 0% is about no effect
Target sequence (P35462 whole entry, looked up): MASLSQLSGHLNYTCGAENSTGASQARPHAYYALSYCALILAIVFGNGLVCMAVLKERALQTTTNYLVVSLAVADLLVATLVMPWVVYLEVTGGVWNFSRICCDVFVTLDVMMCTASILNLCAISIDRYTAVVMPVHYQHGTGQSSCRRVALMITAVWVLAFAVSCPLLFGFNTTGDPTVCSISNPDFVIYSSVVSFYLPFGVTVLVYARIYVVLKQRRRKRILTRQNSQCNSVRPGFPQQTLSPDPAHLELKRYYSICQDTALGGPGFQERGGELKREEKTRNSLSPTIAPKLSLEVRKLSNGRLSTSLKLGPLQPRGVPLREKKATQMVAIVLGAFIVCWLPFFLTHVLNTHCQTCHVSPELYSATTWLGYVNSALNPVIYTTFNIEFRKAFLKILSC
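Agonist-mode cell screen: cells plated at 1500/well and incubated overnight at 37 °C, then exposed to library compounds for 90 min at 37 °C. Detection reagent was added for 30–60 min at room temperature, and luminescence was read.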
D3 antag: antagonists of human D3 dopamine receptor; P35462; D3R cells, DiscoveRx beta-arrestin luminescence, antagonist mode; hits give low values; max response, negative = inhibition, %; actives 2.5% (n = 360,000); AID 652054; in the data active = max response below about -50%; inconclusive = no clear call, values can overlap the other calls; note: % is set by controls: 0 for no effect and ±100 for the full control effect
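Cells plated overnight at 1500 cells/well, then exposed to library compounds with dopamine controls for 90 minutes at 37 degrees C. DiscoveRx reagent added for 30–60 minutes at room temperature; luminescence read, quantitative HTS format.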
Mm-Cpn inhibitor: blocks the Methanococcus maripaludis chaperonin Mm-Cpn; purified Mm-Cpn ATPase, ADP Transcreener TR-FRET; Potency, µM (top dose mostly 76.9 µM), without a hit: top-dose activity, negative = inhibition, usual class: inhibitors; actives 0.031% (n = 330,000); AID 504842; active = well fitted inhibition curve with a large enough effect; inconclusive = small, poorly fitted or top-dose-only effect; note: potency is the fitted concentration of half-maximal effect; % is set by controls: 0 for no effect and ±100 for the full control effect; nearly all actives have a fitted effect of over 80% in size
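Compound-treated chaperonin, 25 nM final, turns over 10 uM ATP at 37°C for 30 min following a 10 min preincubation; ADP generated competes with ADP-d2 for Eu-cryptate antibody, lowering FRET.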
An asterisk follows results filed as active; u = inconclusive; x = not tested or not shown. Unless noted, calls come from the whole dose curve.

SMILES	TSG101-PTAP inh	Rango dissoc inh	Rango-impB inh	DRD3 agonist	D3 antag	Mm-Cpn inhibitor
COC(=O)c1ccc(NC(=O)N2CCN(c3nnc(C)c4c(C)n(-c5ccccc5)nc34)CC2)cc1	x	x	x	7.6	x	x
Cc1cccc(NC(=S)NNC(=O)c2cccc([N+](=O)[O-])c2)c1	-3.9%	-5.6%	7.6%	-8.1	-2.9	-0.3%
CCCc1ccc(-c2cc(C(=O)N3CCN(c4ccccn4)CC3)c3ccccc3n2)cc1	-13.0%	-2.6%	-1.9%	43.6*	38.6	0.1%
CCN(CC1COc2ccccc2O1)C(=O)CN1C(=O)NC(C)(c2ccccc2)C1=O (stereo unspecified)	-1.5%	12.2%	-4.9%	55.1*	-12.7	2.2%
c1ccc(CN2CCC(N3CCN(Cc4ccc5c(c4)OCO5)CC3)CC2)cc1	-0.8%	-10.1%	-1.5%	-10.2	-11.0	0.5%
COCCCNCCOCCOc1ccc(C)cc1Br	0.4%	-7.5%	-0.7%	-25.6	u	1.6%
CCOc1cc(/C=C2/C(=N)N3C(=NC2=O)SN=C3S(=O)(=O)C(C)C)ccc1OC(=O)c1ccco1	-8.0%	u	u	-1.2	-4.2	-1.3%
Nc1nc(-c2ccccc2)cn1N	-2.2%	20.6µM*	u	-11.3	5.7	-1.7%
C(=C\c1ccccc1)/CN1CCN(C(c2cccs2)c2nnnn2Cc2ccccc2)CC1 (stereo unspecified)	x	x	x	-17.8	-73.3*	x
CCCC(c1nnnn1Cc1ccco1)N1CCN(c2cc(Cl)ccc2C)CC1 (stereo unspecified)	-4.7%	12.7%	0.4%	-8.0	-62.1*	-0.9%
Nc1ccc(O)c(-c2nc3ccccc3s2)c1	-8.1%	10.3µM*	u	-5.2	-0.4	0.6%
O=C(c1cc(Br)c(Br)s1)N1CCN(C/C=C/c2ccccc2)CC1	-0.5%	-11.0%	0.0%	2.9	-78.2*	0.8%
CCOc1ccccc1CNS(=O)(=O)c1cnc(N)nc1	x	x	x	14.3	x	x
CCCOc1ccc(C2=CC(=O)C[C@H](c3ccc(OC)cc3)C2)cc1	-1.4%	-9.5%	4.7%	36.1*	50.6	0.0%
CC1CCN(S(=O)(=O)c2ccc3c(c2)N(CC(=O)NC(C)c2ccccc2)C(=O)CO3)CC1 (stereo unspecified)	x	x	x	-8.4	x	x
Cc1cccc(N2CCN(CC(=O)NCC3CCCCC3)CC2)c1C	-1.6%	-4.7%	3.7%	-5.9	-63.0*	-1.1%
Cc1ccc(C)c(NC(=O)Cn2c(=O)n(CC3CCCO3)c(=O)c3ccccc32)c1 (stereo unspecified)	x	x	x	7.7	x	x
S=C(Nc1ccccc1)Nc1cccc(Cl)c1Cl	-7.3%	19.5%	-0.1%	1.0	0.3	3.0%
O=C1CCN(Cc2cccnc2)CCN1[C@H](CO)Cc1ccccc1	x	22.5%	-1.7%	-31.1	-66.8*	-4.2%
O=C(c1ccc(Br)s1)N1CCN(Cc2ccc3c(c2)OCO3)CC1	-3.6%	-2.3%	4.9%	-57.4	-95.1*	1.7%
CC(C)(C#CCN1CCCC1)OCCC#N	1.2%	6.7%	-1.8%	-2.1	-8.3	1.6%
CCOc1cccc(CNCCNC(=O)c2nonc2N)c1	x	-2.1%	-5.2%	-10.8	-50.4*	0.1%
CN(Cc1ccccc1)c1ccc(-c2nc(-c3ccccn3)no2)cc1[N+](=O)[O-]	x	x	x	34.1*	x	x
O=C(c1ccc(Br)o1)N1CCN(Cc2ccc3c(c2)OCO3)CC1	-6.5%	0.8%	-2.3%	-3.6	-81.2*	0.2%
CCOC(=O)N(C)c1c(CC)nc2c(OCCC3CCCCC3)cccn12	x	x	x	-24.0	u	x
SMILES	TSG101-PTAP inh	Rango dissoc inh	Rango-impB inh	DRD3 agonist	D3 antag	Mm-Cpn inhibitor
Cc1nn(-c2ccccc2)c(OC(=O)C(C)(C)C)c1Sc1ccccc1	x	x	x	-14.7	x	x
CCN(CC)CCSC(=O)C(c1ccccc1)c1ccccc1	x	x	x	-27.1	x	x
CNC(=O)N(O)C1N(/N=C/c2ccc(N(C)C)cc2)C(=S)SC1(C)C (stereo unspecified)	-6.0%	u	u	-0.9	-23.5	-0.3%
CN1CCCN(Cc2ccc(Cl)cc2Cl)CC1	-4.1%	1.0%	0.1%	-33.5	-78.0*	-2.6%
Fc1ccccc1C1c2cccn2CCN1C(=S)Nc1ccc(Br)cc1 (stereo unspecified)	-0.5%	3.5%	u	-21.1	-64.3*	u
Cc1ccc(C(c2c(O)cc(C)n(Cc3ccco3)c2=O)N2CCC(C)CC2)cc1 (stereo unspecified)	x	x	x	4.1	x	x
O=C(c1ccncc1)N1CCN(S(=O)(=O)c2cccc(Cl)c2)CC1	-3.5%	14.7%	3.4%	7.4	-3.3	-0.4%
CC(C)CNS(=O)(=O)c1ccc(CCC(=O)NC2CCCCC2)cc1	-1.4%	3.5%	0.4%	5.1	0.2	x
COc1ccc(CCC(=O)OCc2csc(CC(=O)Nc3ccc(C)cc3)n2)cc1OC	-2.4%	-7.7%	-0.9%	-2.5	u	-6.3%
COc1cccc(-n2c(SCc3cccc(C)c3)nc3c([nH]c4ccccc43)c2=O)c1	x	x	x	5.4	x	x
COc1nc2ccccc2nc1N1CCN(Cc2ccc3c(c2)OCO3)CC1	-2.2%	-3.9%	-1.7%	4.5	-114.3*	-0.7%
C=CCn1c2ccccc2c(=O)c2cc(C#Cc3cc(OC)cc(OC)c3)ccc21	4.0%	u	u	50.1*	51.0	u
Cc1ccc(OCCOCCNC(C)C)c(Br)c1	-4.5%	-10.7%	1.8%	-3.3	-74.7*	0.0%
CCCn1c(Sc2nc3c(c(=O)[nH]c(=O)n3C)n2CCC)nc2c1c(=O)[nH]c(=O)n2C	-2.6%	21.3%	-3.3%	0.0	-57.1*	-3.2%
Cc1ccc(OCCCCN2CCc3ccccc3C2)c(C)c1	-4.2%	-8.8%	0.2%	-31.1	-106.2*	-3.5%
O=C(c1ccc(CNS(=O)(=O)c2ccccc2)cc1)N1CCN(c2ccccn2)CC1	-7.0%	3.0%	0.7%	1.4	33.2	0.7%
CCCCC(=O)Nc1ccc2c(c1)nc(CCN1CCN(c3ccccn3)CC1)n2C	1.8%	4.6%	5.3%	44.0*	-28.4	-1.4%
COc1ccc(NC(=O)CSc2nc3ccccc3n2Cc2cccc(OC)c2)cc1	x	x	x	17.4	x	x
COc1cc(NC(=O)c2ccc(-c3nc(CSc4ccccc4)c(C)o3)cc2)cc(OC)c1	x	x	x	3.1	x	x

From PubChem BioAssay
